Measured values published in paper PMC9911399, “Two distinct binding modes provide the RNA-binding protein RbFox with extraordinary sequence specificity”.
Positions count from the first letter of the chain named. Over roughly 16,000 sequences, “ka relative to ugcaugu” has its median near 0.096; the highest 2% begin near 0.35. Shown is part of a subset that was picked to be rich in the highest values.

T1: RBFOX1 RRM RbFoxmut (Fox-RRM*) (Homo sapiens, UniProt Q9NWB1 109-208, R118D;E147R;N151S;E152T)
T1 sequence: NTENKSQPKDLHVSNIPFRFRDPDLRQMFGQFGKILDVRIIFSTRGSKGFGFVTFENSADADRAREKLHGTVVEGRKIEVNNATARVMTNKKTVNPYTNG

B1: GCACGUU (DNA:RNA)
RNA: GGGAGACCGGAAUUCAGAUUGUCCGCACGUUUUAAAUCCCGUCGUAGCCACCA
DNA 1: CAATCTGAATTCCGGTCTCCC
DNA 2: TGGTGGCTACGACGGGATT
B2: GUUAAGG (DNA:RNA)
RNA: B1 RNA with C26U, A27U, C28A, G29A, U30G, U31G
DNA 1: CAATCTGAATTCCGGTCTCCC
DNA 2: TGGTGGCTACGACGGGATT
B3: UGUACAC (DNA:RNA)
RNA: GGGAGACCGGAAUUCAGAUUGUCCUGUACACUUAAAUCCCGUCGUAGCCACCA
DNA 1: CAATCTGAATTCCGGTCTCCC
DNA 2: TGGTGGCTACGACGGGATT
B4: GUCUCAC (DNA:RNA)
RNA: B3 RNA with U25G, G26U, U27C, A28U
DNA 1: CAATCTGAATTCCGGTCTCCC
DNA 2: TGGTGGCTACGACGGGATT
B5: GGGUCUA (DNA:RNA)
RNA: B1 RNA with C26G, A27G, C28U, G29C, U31A
DNA 1: CAATCTGAATTCCGGTCTCCC
DNA 2: TGGTGGCTACGACGGGATT
B6: UAACUCU (DNA:RNA)
RNA: B1 RNA with G25U, C26A, G29U, U30C
DNA 1: CAATCTGAATTCCGGTCTCCC
DNA 2: TGGTGGCTACGACGGGATT
B7: UCUGACU (DNA:RNA)
RNA: B1 RNA with G25U, A27U, C28G, G29A, U30C
DNA 1: CAATCTGAATTCCGGTCTCCC
DNA 2: TGGTGGCTACGACGGGATT
B8: AACCUGA (DNA:RNA)
RNA: B1 RNA with G25A, C26A, A27C, G29U, U30G, U31A
DNA 1: CAATCTGAATTCCGGTCTCCC
DNA 2: TGGTGGCTACGACGGGATT
B9: CAACUCG (DNA:RNA)
RNA: B1 RNA with G25C, C26A, G29U, U30C, U31G
DNA 1: CAATCTGAATTCCGGTCTCCC
DNA 2: TGGTGGCTACGACGGGATT
B10: UGUGUUC (DNA:RNA)
RNA: B3 RNA with A28G, C29U, A30U
DNA 1: CAATCTGAATTCCGGTCTCCC
DNA 2: TGGTGGCTACGACGGGATT
B11: CACUGAA (DNA:RNA)
RNA: B1 RNA with G25C, C26A, A27C, C28U, U30A, U31A
DNA 1: CAATCTGAATTCCGGTCTCCC
DNA 2: TGGTGGCTACGACGGGATT
B12: UUCCUUC (DNA:RNA)
RNA: B1 RNA with G25U, C26U, A27C, G29U, U31C
DNA 1: CAATCTGAATTCCGGTCTCCC
DNA 2: TGGTGGCTACGACGGGATT
B13: GUUAUGC (DNA:RNA)
RNA: B3 RNA with U25G, G26U, C29U, A30G
DNA 1: CAATCTGAATTCCGGTCTCCC
DNA 2: TGGTGGCTACGACGGGATT
B14: UUAUGCU (DNA:RNA)
RNA: B1 RNA with G25U, C26U, C28U, U30C
DNA 1: CAATCTGAATTCCGGTCTCCC
DNA 2: TGGTGGCTACGACGGGATT
B15: GGUAUGC (DNA:RNA)
RNA: B3 RNA with U25G, C29U, A30G
DNA 1: CAATCTGAATTCCGGTCTCCC
DNA 2: TGGTGGCTACGACGGGATT
B16: GUAUGCU (DNA:RNA)
RNA: B1 RNA with C26U, C28U, U30C
DNA 1: CAATCTGAATTCCGGTCTCCC
DNA 2: TGGTGGCTACGACGGGATT
B17: CGUAUGC (DNA:RNA)
RNA: B3 RNA with U25C, C29U, A30G
DNA 1: CAATCTGAATTCCGGTCTCCC
DNA 2: TGGTGGCTACGACGGGATT
B18: GGAUGCU (DNA:RNA)
RNA: B1 RNA with C26G, C28U, U30C
DNA 1: CAATCTGAATTCCGGTCTCCC
DNA 2: TGGTGGCTACGACGGGATT
B19: GAGCUUG (DNA:RNA)
RNA: B1 RNA with C26A, A27G, G29U, U31G
DNA 1: CAATCTGAATTCCGGTCTCCC
DNA 2: TGGTGGCTACGACGGGATT
B20: UGUGGCA (DNA:RNA)
RNA: B3 RNA with A28G, C29G, A30C, C31A
DNA 1: CAATCTGAATTCCGGTCTCCC
DNA 2: TGGTGGCTACGACGGGATT

target: T1, RBFOX1 RRM RbFoxmut (Fox-RRM*); assay: EMSA; HiTS-Eq, 1 nM pool, 10 min; buffer printed only for the single-RNA assays: 10 mM Tris pH 7.5, 150 mM NaCl, 3.4 mM EDTA, 0.001% NP-40, 30 C; conditions: tags: His6 N-terminal (pET28a); label: 5' 32P
Summary of the method: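 A pool of RNA with 7 randomized nucleotides, 5′-radiolabelled and with DNA-annealed flanks, was equilibrated at 1 nM for 10 min in 50 µL with purified RbFox RRM, wild type or mutant, across increasing protein concentrations. Free RNA was separated by 8% native PAGE, excised, reverse-transcribed, barcoded by PCR and sequenced. Relative association constants were obtained from read-count changes of each RNA species versus the control reaction and normalised to the cognate motif.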

Binder | binding signal
B1 | 0.318 KA relative to UGCAUGU
B2 | 0.0786 KA relative to UGCAUGU
B3 | 0.0562 KA relative to UGCAUGU
B4 | 0.0695 KA relative to UGCAUGU
B5 | 0.1 KA relative to UGCAUGU
B6 | 0.0488 KA relative to UGCAUGU
B7 | 0.0694 KA relative to UGCAUGU
B8 | 0.0413 KA relative to UGCAUGU
B9 | 0.142 KA relative to UGCAUGU
B10 | 0.108 KA relative to UGCAUGU
B11 | 0.0869 KA relative to UGCAUGU
B12 | 0.0735 KA relative to UGCAUGU
B13 | 0.21 KA relative to UGCAUGU
B14 | 0.13 KA relative to UGCAUGU
B15 | 0.398 KA relative to UGCAUGU
B16 | 0.402 KA relative to UGCAUGU
B17 | 0.325 KA relative to UGCAUGU
B18 | 0.142 KA relative to UGCAUGU
B19 | 0.253 KA relative to UGCAUGU
B20 | 0.136 KA relative to UGCAUGU
